Assay results: PubChem BioAssay AID624305 (National Center for Advancing Translational Sciences (NCATS), 2012)
Results filed as inconclusive are left out. Entries that show only a call come without a potency. Activity calls are given as the source filed them. Calls follow the shape of the dose curve; as a rule, active = well fitted activation curve with a large enough effect; inconclusive = small, poorly fitted or top-dose-only effect; inactive = no such curve, though single readings can be large or run the other way.

Experiment: qHTS assay for re-activators of p53 using a Luc reporter: Hit Validation; also: nearly all actives have a fitted effect of over 75% in size
Settings: p53-responsive luciferase reporter cells, luminescence, H1299 line expressing heat-sensitive Ala138Val p53; series mostly up to 46.1 µM
Description: The p53 tumor suppressor plays a key role in suppression of tumorigenesis and in human carcinogenesis. It is frequently found inactivated in human cancers, mainly by point mutation. These point mutations are found in a wide variety of human cancers and a majority of them affect the DNA binding domain of the protein. The point mutations either alter native p53 conformation or abolish DNA contact. Additionally, cancer cells with p53 mutations are more resistant to chemo-radiation therapies.
In order to find activators to reactivate this important protein, a cell-based screen for p53-dependent luciferase-reporter expression was developed. A p53-null H1299 lung cancer cell line was stably co-transfected with a temperature sensitive p53 mutant, p53-A138V, and a p53-responsive BP100-luciferase reporter. This cell model has previously been characterized in a gene chip profiling experiment for p53 activation. By lowering the culture temperature from 37 deg C (mutant p53 conformation) to 32 deg C (w.t. p53 conformation), a 30-60 fold increase in activation of luciferase activity is observed. At assay temperate, 37 deg C, basal reporter expression is very low and after the addition of detection reagent, a luminescent read-out is carried out. This is the hit validation assay, confirming the hits identified from the primary screen.
NIH Chemical Genomics Center [NCGC]
NIH Molecular Libraries Probe Production Centers Network [MLPCN]
Assay Provider (PI): Yi Sung, University of Michigan at Ann Arbor
5ul of 1000 cells per well are dispensed in all wells except column 4, into white solid-bottom TC-treated Kalypsys plates. The cells are kept in Opti-MEM and supplemented with 10% FBS and dispensed using a Multidrop (Thermo). Then using the Kalypsys pin-tool, 23nl of compounds are pinned. The compounds are starting concentration at 10mM, with 1:5 dilution, 4 points, and the control compound nocodazole is pinned in column 1 at 25mM, 1:3 dilution, in duplicate, 25mM nocodazole is pinned in column 2. Please note, all concentrations are working concentrations. 5ul of 1pM purified luciferase enzyme is dispensed using the Kalypsys dispenser in column 4. Plates are incubated for 24 hrs at 37 deg C, 5% CO2, and 95% humidity. Then 4ul of the detection reagent Amplite (ABD Bioquest) is added using the Kalypsys dispenser. Plates are incubated for 10 min at ambient room temperature and are then read on the ViewLux (Perkin Elmer) using a clear filter for a luminescent read-out.
Potency is read from the fitted curve at half-maximal effect.

Structure (SMILES)	Potency	activation
O=C(Nc1ccc2c(c1)OCO2)c1cc(Cl)ccn1	4.61 µM (active)	–
O=C1CCCC(O)=C1N=Nc1ccc2c(c1)OCO2	23.1 µM (active)	–
Cc1ccnc(NC(=S)NC(=O)c2cccs2)c1	0.082 µM (active)	–
COCCn1c(C)cc(C(=O)CSc2nc3ccccc3s2)c1C	–	130% [at 9.22 µM] (inactive)
CCc1ccc(N=c2c([N+](=O)[O-])nn(-c3ccccc3)n2O)cc1	9.2 µM (active)	–
CC(Cc1ccccc1)NC(=O)c1ccc([N+](=O)[O-])cc1 (stereo not given)	2.59 µM (active)	–
CC1CCC(NC(=O)C2CCN(C(=O)Nc3ccccc3)CC2)CC1 (stereo not given)	inactive	–
CCOc1ccc(NC(=O)C(c2ccccn2)N(C(=O)CCl)c2ccc(OC)cc2)cc1 (stereo not given)	inactive	–
CC(C)(C)c1nnc(SCC(=O)c2ccccc2)n(N)c1=O	inactive	–
Cc1ccc(C(=O)CN2C(=O)NC3(CCCCC3C)C2=O)s1 (stereo not given)	inactive	–
Cc1ccc(Nc2nc(N)nc(CSc3nccn3C)n2)cc1	2.31 µM (active)	–
CCN1CCN(/C=N/c2nc3c(s2)CCCC3)CC1	inactive	–
CCCCCNC(=O)N[C@H](C(=O)O)C(C)C	inactive	–
CN(C)CCN(CC1CCCN(Cc2ccccc2F)C1)C(=O)c1ccc(F)cc1 (stereo not given)	inactive	–
Cc1ccc2nc(-c3ccc(NC(=O)COC(=O)c4ccc(Br)o4)cc3)sc2c1	0.0517 µM (active)	–
COc1ccccc1-c1nc(-c2ccc(Br)o2)no1	0.366 µM (active)	–
CCN1CCc2c(sc(NC(=O)c3ccc(S(=O)(=O)N4CCCC4)cc3)c2C(=O)NC)C1	inactive	–
CCOC(=O)CC(=O)Nc1ccc(C(=O)OCC)cc1	inactive	–
Cc1noc(C)c1COc1ccc(C(=O)NCCOc2ccccc2)cc1	inactive	–
C=CCOc1c(OC)cc(/C=N/Nc2cccc(C(=O)O)c2)c(Br)c1Br	13 µM (active)	–

Structure (SMILES)	Potency	activation
Cc1nn(-c2ccccc2)c(N2CCCC2)c1/C=N/NC(=O)c1cc(-c2ccccc2)nc2ccccc12	inactive	–
Fc1cccc(NCc2cn3ccccc3n2)c1	3.26 µM (active)	–
O=C(COC(=O)CNC(=O)c1ccc([N+](=O)[O-])o1)Nc1ncc(C(F)(F)F)cc1Cl	inactive	–
N#CC(c1ccccc1)C1CCN(Cc2ccccc2)CC1 (stereo not given)	inactive	–
O=C(CSc1nnc(-c2ccc3c(c2)OCCO3)o1)N1CCCC1	7.31 µM (active)	–
O=C(O)c1ccc(N/N=C/c2ccc3ncccc3c2)cc1	0.184 µM (active)	–
COc1ccc(-c2cc3ccc(F)cc3cn2)cc1	0.92 µM (active)	–
COc1ccc(C(=O)N/N=C(\C)c2ccccn2)cc1OC	13 µM (active)	–
CCOc1ccc(NC(=O)c2cnsn2)cc1	2.31 µM (active)	–
COc1ccc2cc(C3(C)NC(=O)N(CC(=O)Nc4c(C)n(C)n(-c5ccccc5)c4=O)C3=O)ccc2c1 (stereo not given)	inactive	–
CCCCn1c(O)c(N=Nc2ccccc2O)c2ccccc21	inactive	–
Cc1ccc(NC2=C(Cl)C(=O)c3ccccc3C2=O)cc1	inactive	–
O=C1NCCCc2c1oc1ccc(O)cc21	–	41% [at 9.22 µM] (inactive)
C=CCn1c(P(C)(=O)O)nc2ccccc21	inactive	–
O=C(CCCN1C(=O)/C(=C/c2ccco2)SC1=S)Nc1ccccc1	inactive	–
CC(C)NC(=S)N1CCN(S(C)(=O)=O)CC1	inactive	–
CCCCn1c(SCC(=O)N2CCCC2=O)nc2cc(S(N)(=O)=O)ccc21	inactive	–
CN(C)c1ccc(/C=N/Nc2nncc3ccccc23)cc1	0.366 µM (active)	–
O=C1NC(c2ccc(Br)cc2)=N/C1=C/c1ccco1	0.58 µM (active)	–
CCOC(=O)c1c(C)[nH]c(C(=O)CSc2ccccc2)c1C	0.517 µM (active)	–
